Hits are enriched below; roughly 2.4% of the tested compounds scored in any of these assays.
eIF4E 4G PPI = inhibitors of eIF4E and eIF4G interaction in translation initiation. TR-FRET eIF4E-eIF4GI(517-606) binding, 2 h. inhibition, % at 21.7 µM. actives 0.37% (n = 220,000). AID 782;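 active = inhibition above about 30%, limit read from the data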
eIF4H inh = inhibitors of RNA binding by human eIF4H; Q15056; eIF4H fluorescence polarization binding assay; inhibition, % at 35 µM; actives 0.94% (n = 290,000); AID 2012;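 note: calls also rest on retests at 20 µM and on dose response follow-up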
PfM18AAP inh-1 = PfM18AAP enzyme inhibition | recombinant PfM18AAP, H-Glu-NHMec fluorogenic cleavage | AID 1822 | actives 1.2% (n = 290,000) | inhibition, % at 7.35 µM;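 active = inhibition above the campaign mean inhibition over all tested compounds plus 3 SD, cut at about 28% in these data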
PABP1 MLLE inh = inhibitors of microRNA-mediated deadenylation, human PABP1 MLLE binding. actives 0.36% (n = 360,000). inhibition, % at 20 µM. GST-MLLE / FITC-PAM2 fluorescence polarization. P11940; in the data active = inhibition above about 35%, passing the limit was not always enough
PERK inh = human PERK inhibition, primary cell-based screen. AID 1416. actives 0.17% (n = 220,000). Q9NZJ5. CHO PERK-DD fusion, SEAP luminescence translation reporter. inhibition, % at 5.6 µM;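 active = inhibition above the mean inhibition of all tested compounds plus 3 SD, set separately per screening campaign, cut at about 2.9% in these data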;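 note: PERK kinase domain activated by AP20187 dimerizer at 100 nM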
PABP polyA inh = blocks human PABP binding to poly(A) RNA; inhibition, % at 35 µM; AID 2014; fluorescence polarization; actives 1% (n = 290,000); P11940;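 note: calls also rest on retests at 20 µM and on dose response follow-up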
PfM18AAP inh-2 = PfM18AAP inhibition, confirmation | recombinant PfM18AAP, H-Glu-NHMec fluorogenic cleavage | shares compounds with PfM18AAP inh-1 | actives 28% (n = 2,400) | inhibition, % at 7.35 µM;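 active = mean inhibition over replicate wells above the hit cutoff set for the earlier primary screen, cut at about 29% in these data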
CTSL1 counter = Cathepsin L (human) inhibition, confirmation; shares compounds with PfM18AAP inh-1; purified cathepsin L1, Z-Leu-Arg-MCA fluorescence; inhibition, % at 5.96 µM; 2,400 tested, under 10 active;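 active = average inhibition across replicates above the hit cutoff set in the earlier primary screen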
Target sequence (P07711 whole entry, looked up): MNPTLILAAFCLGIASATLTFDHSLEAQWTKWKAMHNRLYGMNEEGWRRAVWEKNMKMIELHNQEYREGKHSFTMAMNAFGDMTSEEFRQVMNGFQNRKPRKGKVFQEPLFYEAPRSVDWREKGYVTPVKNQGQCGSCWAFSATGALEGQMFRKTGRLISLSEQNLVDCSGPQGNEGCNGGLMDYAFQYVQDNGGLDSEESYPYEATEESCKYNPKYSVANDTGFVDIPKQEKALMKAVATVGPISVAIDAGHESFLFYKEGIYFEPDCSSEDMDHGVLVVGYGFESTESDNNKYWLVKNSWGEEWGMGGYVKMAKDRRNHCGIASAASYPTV
Large screens that a line does not name were inactive (follow-up assays come after a bar, where shown); [ ] = remark or other dose. Unless noted, the rule behind the calls is not given here.

CC(=O)Nc1ccc(NC(=O)CC2Nc3cccc4cccc(c34)NC2=O)cc1 (centres undefined)	eIF4H inh 106.1, PfM18AAP inh-1 32.5, PABP polyA inh 83.7 (no result: eIF4E 4G PPI) | PfM18AAP inh-2 inactive | CTSL1 counter inactive
CC(C)c1ccc(S(=O)(=O)N2CCN(CC(=O)c3ccc(O)c(O)c3)CC2)cc1	PfM18AAP inh-1 67 (no result: eIF4E 4G PPI, PERK inh) | PfM18AAP inh-2 36 | CTSL1 counter inactive
COc1ccc([C@H]2CC(=O)C=C(c3cccc(OC(F)(F)F)c3)C2)cc1	none (no result: eIF4E 4G PPI, eIF4H inh, PfM18AAP inh-1, PERK inh, PABP polyA inh)
S=C(c1ccc(Br)cc1)N1CCN(Cc2ccccc2)CC1	PfM18AAP inh-1 42 | PfM18AAP inh-2 inactive | CTSL1 counter inactive
CCOc1ccc(C(=O)Nc2ncccc2Cl)cc1	none
O=C(CCCN1C(=O)/C(=C\c2cccs2)SC1=S)Nc1cccc(C(=O)O)c1	none
Cc1ccc(-n2c(O)c(/C=N/n3cnnc3)c3ccccc3c2=O)cc1	PfM18AAP inh-1 71 | PfM18AAP inh-2 64 | CTSL1 counter inactive
Oc1ccc(C(=S)N2CCN(Cc3ccccc3)CC2)cc1	PfM18AAP inh-1 54 | PfM18AAP inh-2 inactive | CTSL1 counter inactive
CSc1nc(NCCN(C)C)c2sc3nc(-c4ccco4)c4c(c3c2n1)CCC4	none (no result: eIF4E 4G PPI, eIF4H inh, PfM18AAP inh-1, PERK inh, PABP polyA inh)
COC(=O)C(N)Cc1ccc(O)c(O)c1 (centres undefined)	PfM18AAP inh-1 84 | PfM18AAP inh-2 53 | CTSL1 counter inactive
Cc1cc(NC(=O)c2ccc(NC(=O)C3CCCO3)cc2)ccc1Br (centres undefined)	none (no result: eIF4E 4G PPI, PERK inh)
O=C(O)c1ccc(/C=C2/SC(=S)N(Cc3ccccc3)C2=O)cc1	none (no result: eIF4E 4G PPI, PERK inh)
Cc1cccc(NC(=S)NCc2ccco2)n1	PfM18AAP inh-1 37.8 | PfM18AAP inh-2 inactive | CTSL1 counter inactive
CCOC(=O)Cn1c(=O)oc2cc(S(=O)(=O)NC(C)c3ccccc3)ccc21 (centres undefined)	none
Cc1cccc(-n2c(Cc3ccccc3)n[nH]c2=S)c1	PfM18AAP inh-1 34 | PfM18AAP inh-2 inactive | CTSL1 counter inactive
Cc1ccc(S(=O)(=O)Nc2ccc(O)c3cccnc23)cc1	PfM18AAP inh-1 49 (no result: eIF4E 4G PPI, PERK inh) | PfM18AAP inh-2 30 | CTSL1 counter inactive
c1ccc2c(Nc3ccc4c(c3)OCCO4)c3c(nc2c1)CCCC3	none
Cc1cccc(-n2c(CNC(=O)Cc3ccccc3)n[nH]c2=S)c1	PfM18AAP inh-1 38 | PfM18AAP inh-2 inactive | CTSL1 counter inactive
O=C(NC1(C(F)(F)F)Oc2ccccc2O1)N1CCCC1	PfM18AAP inh-1 75.4 | PfM18AAP inh-2 45.3 | CTSL1 counter inactive
CC1(C)Cc2c(sc(NC(=O)C(=O)NCCCN3CCOCC3)c2C#N)CO1	PfM18AAP inh-1 49 (no result: eIF4E 4G PPI, PERK inh) | PfM18AAP inh-2 inactive | CTSL1 counter inactive
CN(C)c1ccc(CC(=O)N2CCCC(c3cc(C(=O)Nc4ccc(C(C)(C)C)cc4)no3)C2)cc1 (centres undefined)	none (no result: eIF4E 4G PPI, eIF4H inh, PfM18AAP inh-1, PERK inh, PABP polyA inh)
COC(=O)/C(=C/c1ccco1)NC(=O)c1ccccc1	none
COCCn1c(=S)[nH]c2ccccc21	none
CCn1c(-c2cc(-c3ccccc3)sc2N)n[nH]c1=S	PfM18AAP inh-1 41 | PfM18AAP inh-2 inactive | CTSL1 counter inactive
Cc1c[n+](C)ccc1CC1C([N+](=O)[O-])=C[N-]c2ncnn21 (centres undefined)	none
CN(C)c1ccc(CNc2ncn[nH]2)cc1	PfM18AAP inh-1 36.9 | PfM18AAP inh-2 inactive | CTSL1 counter inactive
CCN(CC)Cc1c(O)c(Cl)cc2c3c(c(=O)oc12)CCCC3	none
O=C(O)c1ccc2c(c1)C(=O)/C(=C\c1ccco1)C2=O	PfM18AAP inh-1 42.5 | PfM18AAP inh-2 40.0 | CTSL1 counter inactive
Cc1cccc(OCCSc2nc(N)cc(N)n2)c1	PfM18AAP inh-1 42 | PfM18AAP inh-2 inactive | CTSL1 counter inactive
O=C(O)C1CC(c2cccc(Br)c2)=NO1 (centres undefined)	none
C[C@H](NC(=O)c1ccccc1)C(=O)N1CCC2(CC1)NCCc1[nH]cnc12	none (no result: eIF4E 4G PPI, eIF4H inh, PERK inh, PABP polyA inh)
CN1CCc2c(sc3c2C(=O)NC(c2cccs2)N3)C1 (centres undefined)	eIF4H inh inconclusive
Cc1cc(C)nc(SCC(=O)c2ccc(F)cc2)n1	none (no result: eIF4E 4G PPI, PERK inh)
COc1cc(/C=C2\CC/C(=C\c3cc(OC)c(O)c(OC)c3)C2=O)cc(OC)c1O	eIF4E 4G PPI 40[fluorescence artefact?], PfM18AAP inh-1 51 | PfM18AAP inh-2 48 | CTSL1 counter inactive
Cc1ccc(NC(=O)Nn2cnnc2)cc1	PfM18AAP inh-1 44.5 (no result: eIF4E 4G PPI, PERK inh) | PfM18AAP inh-2 36.8 | CTSL1 counter inactive
O=C(O)c1ccccc1NS(=O)(=O)c1cccc(-n2sc3ccccc3c2=O)c1	eIF4H inh 46.8, PfM18AAP inh-1 62.4, PABP polyA inh 58.6 (no result: eIF4E 4G PPI, PERK inh) | PfM18AAP inh-2 49.7 | CTSL1 counter inactive
O=C(COC(=O)c1cnccn1)c1ccc([N+](=O)[O-])cc1	PfM18AAP inh-1 40 | PfM18AAP inh-2 inactive | CTSL1 counter inactive
CCc1ccccc1NC(=O)CCS(=O)(=O)c1ccc(Br)cc1	none (no result: eIF4E 4G PPI, PERK inh)
COc1cc(OC)c2c(c1O)OC(c1ccccc1)CC2=O (centres undefined)	PfM18AAP inh-1 49 (no result: eIF4H inh, PABP polyA inh) | PfM18AAP inh-2 inactive | CTSL1 counter inactive
CC(=O)c1cccc(NC(=O)/C(=C\c2cccnc2)NC(=O)c2ccccc2)c1	none (no result: eIF4E 4G PPI, PERK inh)
CCC(C(=O)N1CCN(S(=O)(=O)c2ccc(F)cc2)CC1)c1ccccc1 (centres undefined)	none (no result: eIF4E 4G PPI, eIF4H inh, PfM18AAP inh-1, PERK inh, PABP polyA inh)
CN1/C(=C\C(=O)c2cccs2)Sc2ccccc21	PfM18AAP inh-1 53.6 | PfM18AAP inh-2 inactive | CTSL1 counter inactive
CN(C(=O)COC(=O)CNC(=O)c1sc2ccccc2c1Cl)C1CCS(=O)(=O)C1 (centres undefined)	none (no result: eIF4E 4G PPI, eIF4H inh, PfM18AAP inh-1, PERK inh, PABP polyA inh)
CCc1ccc(N=C2NC(=O)/C(=C/c3cc(OC)c(OC)c(OC)c3)S2)cc1	none (no result: eIF4E 4G PPI, PERK inh)
NC(=O)NC(=O)C(Nc1ccc(N2CCCCC2)cc1)c1ccccc1 (centres undefined)	PfM18AAP inh-1 40.8 (no result: eIF4E 4G PPI, PERK inh) | PfM18AAP inh-2 inactive | CTSL1 counter inactive
O=C(CSc1ccccn1)N1CCN(C(=O)CSc2ccccn2)CC1	none (no result: eIF4E 4G PPI, PfM18AAP inh-1, PERK inh)
Cn1c(=O)[nH]c(=O)c2c1nc(SCCN1CCCCC1)n2CCCc1ccccc1	PfM18AAP inh-1 55 | PfM18AAP inh-2 inactive | CTSL1 counter inactive
Cc1ccc(C(=O)n2cnnc2N)cc1	PfM18AAP inh-1 41 | PfM18AAP inh-2 47 | CTSL1 counter inactive
Nc1nncn1C(=O)c1cccs1	PfM18AAP inh-1 40 | PfM18AAP inh-2 49 | CTSL1 counter inactive
Cc1cccc(NC(=O)CN2C(=O)S/C(=C\c3cccn3-c3cccc(C(=O)O)c3)C2=O)c1	none
O=C(CSc1nc2c(c(=O)n1-c1ccccc1)SCC2)NCC1CCCO1 (centres undefined)	none
O=C(CCc1ccc(S(=O)(=O)N2CCOCC2)cc1)N/N=C/c1ccc(F)cc1F	none
Nc1nc(N)nc(-c2cc(Cl)ccc2Cl)n1	none (no result: eIF4E 4G PPI, eIF4H inh, PfM18AAP inh-1, PERK inh, PABP polyA inh)
